# Reference: the supplement of paper PMC10849652
# The full data set covers some 7,900 targets. This sample favours those with a hit. About 0.6% of all pairs of compound and target were hits. Unmarked numbers belong to inactive results.
# Tests used:
# Assay in all cases: log2 fold change, soluble protein after heating vs DMSO (PISA); higher = thermal stabilisation; K562 cells, 10 uM, 30 min; active = over 0.2 and 3.5 SD of the protein, either way, in both replicates (recomputed)
# IRAK-1-4 Inhibitor I = compound: C1COCCN1CCN2C3=CC=CC=C3N=C2NC(=O)C4=CC(=CC=C4)[N+](=O)[O-] [IRAK-1-4 Inhibitor I]
# Outline: (§1)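 Soluble protein was quantified by TMTpro 16plex LC-MS/MS after channel sums were equalised. It was obtained as the supernatant after 21,000xg for 90 min from pooled aliquots of K562 cells (2×10^6 cells/mL, 10 μM compound, 30 min) heated for 3 min across 48°C-58°C and extracted in PBS with 0.5% NP-40 at 4°C. Thermal stability values are relative to control samples and come from duplicates. They are given as log2 fold changes.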
# ibrutinib = compound: C=CC(=O)N1CCC[C@@H](n2nc(-c3ccc(Oc4ccccc4)cc3)c3c(N)ncnc32)C1 [ibrutinib]
# Outline: as §1
# [1] = compound: CC(=O)c1cnc2ccc(-c3cc(Cl)c(O)c(Cl)c3)nc2c1N[C@H]1CC[C@H](CN(C)C)CC1
# Outline: as §1
# ralimetinib = compound: CC(C)(C)Cn1c(N)nc2ccc(-c3[nH]c(C(C)(C)C)nc3-c3ccc(F)cc3)nc21 [ralimetinib]
# Outline: as §1
# [2] = compound: CC(C)(O)CC(=O)NCCn1ccc2ncnc(Nc3ccc(Oc4cccc(C(F)(F)F)c4)c(Cl)c3)c21
# Outline: as §1
# [3] = compound: CC(C)C1=C2N=C(C=C(N2N=C1)NCC3=CC=CC=C3)NCCCCCCN
# Outline: as §1
# [4] = compound: CC(C)C[C@@H](C=O)NC(=O)[C@H](CC(C)C)NC(=O)[C@H](CC(C)C)NC(=O)OCc1ccccc1
# Outline: as §1
# pinometostat = compound: CC(C)N(C[C@H]1O[C@@H](n2cnc3c(N)ncnc32)[C@H](O)[C@@H]1O)[C@H]1C[C@@H](CCc2nc3cc(C(C)(C)C)ccc3[nH]2)C1 [pinometostat]
# Outline: as §1
# [5] = compound: CC1=C(C(CC(=O)N1)C2=CC=C(C=C2)C(F)(F)F)C(=O)NC3=C(C=C4C(=C3)C=NN4)F
# Outline: as §1
# [6] = compound: CC1=C(C2=C(C=C1)C(=O)C3=CC=CC=C3N2CCCN)C
# Outline: as §1
# UniProt Q969T4, sequence (Q969T4 whole entry, looked up): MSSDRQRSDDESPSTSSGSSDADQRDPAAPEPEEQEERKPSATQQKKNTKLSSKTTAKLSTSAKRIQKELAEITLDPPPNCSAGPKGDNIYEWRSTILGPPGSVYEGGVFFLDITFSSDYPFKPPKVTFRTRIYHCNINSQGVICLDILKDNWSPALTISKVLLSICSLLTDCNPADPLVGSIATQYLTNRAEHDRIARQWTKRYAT
# UniProt Q9Y3C0, sequence (Q9Y3C0 whole entry, looked up): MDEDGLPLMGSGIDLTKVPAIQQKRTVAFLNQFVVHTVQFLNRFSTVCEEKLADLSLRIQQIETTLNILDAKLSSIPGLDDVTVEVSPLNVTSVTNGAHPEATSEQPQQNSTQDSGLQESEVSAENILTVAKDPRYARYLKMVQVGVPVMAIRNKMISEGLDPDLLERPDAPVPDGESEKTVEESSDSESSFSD
# UniProt Q9P253, sequence (Q9P253 whole entry, looked up): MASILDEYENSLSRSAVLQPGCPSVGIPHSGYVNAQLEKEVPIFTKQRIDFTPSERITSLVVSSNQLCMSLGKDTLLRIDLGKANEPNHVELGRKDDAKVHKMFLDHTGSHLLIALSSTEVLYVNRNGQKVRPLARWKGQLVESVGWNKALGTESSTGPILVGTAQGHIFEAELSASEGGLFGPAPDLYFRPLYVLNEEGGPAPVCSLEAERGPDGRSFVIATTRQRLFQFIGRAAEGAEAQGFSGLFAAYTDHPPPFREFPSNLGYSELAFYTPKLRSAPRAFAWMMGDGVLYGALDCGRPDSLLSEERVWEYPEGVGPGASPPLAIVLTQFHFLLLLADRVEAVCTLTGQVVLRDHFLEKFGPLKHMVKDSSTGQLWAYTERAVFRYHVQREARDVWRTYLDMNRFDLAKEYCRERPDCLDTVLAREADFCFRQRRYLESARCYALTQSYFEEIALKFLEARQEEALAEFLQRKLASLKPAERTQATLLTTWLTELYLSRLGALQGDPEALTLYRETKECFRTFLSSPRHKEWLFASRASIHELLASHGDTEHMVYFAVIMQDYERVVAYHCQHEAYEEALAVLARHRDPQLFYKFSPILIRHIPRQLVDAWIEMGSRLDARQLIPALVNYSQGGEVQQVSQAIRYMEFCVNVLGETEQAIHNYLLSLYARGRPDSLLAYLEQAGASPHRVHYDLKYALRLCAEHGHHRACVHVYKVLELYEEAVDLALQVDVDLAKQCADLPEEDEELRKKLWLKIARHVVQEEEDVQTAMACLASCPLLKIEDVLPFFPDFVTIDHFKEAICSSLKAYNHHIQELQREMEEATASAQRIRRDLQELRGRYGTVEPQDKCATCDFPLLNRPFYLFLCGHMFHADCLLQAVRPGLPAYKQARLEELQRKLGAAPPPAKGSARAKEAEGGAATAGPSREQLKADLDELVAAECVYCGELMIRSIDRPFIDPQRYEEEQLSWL
# UniProt P02585, sequence (P02585 whole entry, looked up): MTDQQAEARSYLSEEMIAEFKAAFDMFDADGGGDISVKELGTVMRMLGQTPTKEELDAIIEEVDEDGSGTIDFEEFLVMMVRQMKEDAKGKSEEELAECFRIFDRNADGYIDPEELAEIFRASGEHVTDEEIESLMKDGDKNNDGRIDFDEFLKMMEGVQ
# UniProt O94967, sequence (O94967 whole entry, looked up): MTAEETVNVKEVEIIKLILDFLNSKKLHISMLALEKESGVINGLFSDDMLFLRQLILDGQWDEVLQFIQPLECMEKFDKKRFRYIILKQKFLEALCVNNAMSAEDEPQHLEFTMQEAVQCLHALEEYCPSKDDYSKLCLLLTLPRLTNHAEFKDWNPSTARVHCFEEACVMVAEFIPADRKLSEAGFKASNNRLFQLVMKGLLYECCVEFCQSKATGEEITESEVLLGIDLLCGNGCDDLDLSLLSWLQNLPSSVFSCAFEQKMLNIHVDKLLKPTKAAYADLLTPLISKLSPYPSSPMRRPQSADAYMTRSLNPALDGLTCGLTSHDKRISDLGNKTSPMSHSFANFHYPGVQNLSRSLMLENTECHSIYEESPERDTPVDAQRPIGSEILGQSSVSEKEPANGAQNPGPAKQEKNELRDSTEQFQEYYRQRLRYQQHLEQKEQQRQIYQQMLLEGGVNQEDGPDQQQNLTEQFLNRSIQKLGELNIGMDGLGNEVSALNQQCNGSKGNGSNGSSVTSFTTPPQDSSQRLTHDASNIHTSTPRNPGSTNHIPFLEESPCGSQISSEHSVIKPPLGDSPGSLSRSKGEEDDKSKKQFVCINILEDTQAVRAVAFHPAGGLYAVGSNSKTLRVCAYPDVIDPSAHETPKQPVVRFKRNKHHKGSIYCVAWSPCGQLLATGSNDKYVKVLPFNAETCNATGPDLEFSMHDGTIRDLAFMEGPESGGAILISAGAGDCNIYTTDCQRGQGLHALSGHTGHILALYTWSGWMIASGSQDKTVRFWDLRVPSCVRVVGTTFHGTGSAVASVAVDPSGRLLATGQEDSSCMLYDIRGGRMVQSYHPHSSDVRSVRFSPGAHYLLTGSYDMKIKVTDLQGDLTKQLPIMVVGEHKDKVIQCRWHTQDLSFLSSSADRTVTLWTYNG
# UniProt Q9UK41, sequence (Q9UK41 whole entry, looked up): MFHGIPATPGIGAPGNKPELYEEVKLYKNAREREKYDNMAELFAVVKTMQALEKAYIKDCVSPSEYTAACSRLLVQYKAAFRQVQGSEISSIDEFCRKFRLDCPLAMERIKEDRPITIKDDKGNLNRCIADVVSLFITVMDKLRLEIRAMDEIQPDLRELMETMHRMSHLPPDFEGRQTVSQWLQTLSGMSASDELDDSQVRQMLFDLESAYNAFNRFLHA
# UniProt Q12888, sequence (Q12888 whole entry, looked up): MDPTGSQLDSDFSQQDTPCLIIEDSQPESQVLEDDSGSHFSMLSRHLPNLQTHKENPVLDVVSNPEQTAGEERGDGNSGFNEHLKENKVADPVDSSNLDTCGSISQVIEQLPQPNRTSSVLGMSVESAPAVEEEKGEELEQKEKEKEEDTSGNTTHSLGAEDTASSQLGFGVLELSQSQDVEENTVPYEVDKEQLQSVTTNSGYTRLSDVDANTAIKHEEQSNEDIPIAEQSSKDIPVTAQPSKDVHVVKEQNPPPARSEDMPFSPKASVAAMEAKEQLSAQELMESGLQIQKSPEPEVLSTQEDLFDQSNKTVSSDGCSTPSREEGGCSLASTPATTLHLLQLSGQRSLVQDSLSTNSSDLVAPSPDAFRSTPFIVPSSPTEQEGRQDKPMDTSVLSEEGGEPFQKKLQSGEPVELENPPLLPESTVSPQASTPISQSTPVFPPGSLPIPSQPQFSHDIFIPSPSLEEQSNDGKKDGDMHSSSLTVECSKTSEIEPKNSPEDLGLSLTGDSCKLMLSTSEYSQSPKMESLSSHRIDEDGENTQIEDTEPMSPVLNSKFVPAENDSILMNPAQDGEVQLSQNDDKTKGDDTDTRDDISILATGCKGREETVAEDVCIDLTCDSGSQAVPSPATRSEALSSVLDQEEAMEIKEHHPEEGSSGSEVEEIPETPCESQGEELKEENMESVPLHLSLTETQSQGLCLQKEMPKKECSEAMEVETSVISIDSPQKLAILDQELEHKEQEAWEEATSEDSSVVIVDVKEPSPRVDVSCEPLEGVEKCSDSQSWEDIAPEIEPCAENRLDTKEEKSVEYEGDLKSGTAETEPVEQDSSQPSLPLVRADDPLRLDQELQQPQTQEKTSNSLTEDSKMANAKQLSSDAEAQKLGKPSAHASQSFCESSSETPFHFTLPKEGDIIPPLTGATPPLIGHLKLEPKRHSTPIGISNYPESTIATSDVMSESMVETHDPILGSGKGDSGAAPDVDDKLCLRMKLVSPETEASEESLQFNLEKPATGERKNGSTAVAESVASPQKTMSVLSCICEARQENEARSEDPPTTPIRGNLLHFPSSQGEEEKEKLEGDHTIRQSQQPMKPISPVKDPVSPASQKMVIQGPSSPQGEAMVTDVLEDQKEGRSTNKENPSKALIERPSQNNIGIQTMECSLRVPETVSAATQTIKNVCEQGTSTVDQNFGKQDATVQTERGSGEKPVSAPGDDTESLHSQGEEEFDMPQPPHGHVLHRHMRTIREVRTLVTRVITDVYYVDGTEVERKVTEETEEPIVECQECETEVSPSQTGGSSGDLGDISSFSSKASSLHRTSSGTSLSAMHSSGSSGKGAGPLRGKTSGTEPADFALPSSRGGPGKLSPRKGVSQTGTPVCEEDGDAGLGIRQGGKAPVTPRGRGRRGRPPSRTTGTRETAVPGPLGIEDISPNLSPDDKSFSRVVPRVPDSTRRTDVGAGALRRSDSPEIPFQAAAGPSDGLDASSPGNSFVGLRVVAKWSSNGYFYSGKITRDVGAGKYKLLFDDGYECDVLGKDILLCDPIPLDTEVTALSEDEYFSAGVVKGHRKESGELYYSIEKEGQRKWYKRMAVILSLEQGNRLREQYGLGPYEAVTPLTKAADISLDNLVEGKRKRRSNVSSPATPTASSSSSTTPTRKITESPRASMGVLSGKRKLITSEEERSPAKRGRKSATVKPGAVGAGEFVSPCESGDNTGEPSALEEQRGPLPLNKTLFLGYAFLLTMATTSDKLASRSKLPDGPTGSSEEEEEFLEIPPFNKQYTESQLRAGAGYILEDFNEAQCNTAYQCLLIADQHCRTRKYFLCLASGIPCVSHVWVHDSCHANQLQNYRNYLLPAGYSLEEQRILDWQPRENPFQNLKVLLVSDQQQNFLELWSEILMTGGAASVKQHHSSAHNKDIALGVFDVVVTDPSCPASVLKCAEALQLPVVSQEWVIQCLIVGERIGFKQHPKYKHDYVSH
# UniProt Q7Z7N9, sequence (Q7Z7N9 whole entry, looked up): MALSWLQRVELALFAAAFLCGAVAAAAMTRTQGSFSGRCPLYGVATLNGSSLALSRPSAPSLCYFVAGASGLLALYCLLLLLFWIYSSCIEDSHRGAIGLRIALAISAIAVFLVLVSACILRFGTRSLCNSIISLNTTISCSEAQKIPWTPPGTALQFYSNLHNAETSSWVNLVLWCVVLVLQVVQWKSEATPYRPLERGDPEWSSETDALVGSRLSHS
Target,log2 fold change (IRAK-1-4 Inhibitor I),log2 fold change (ibrutinib),log2 fold change [1],log2 fold change (ralimetinib),log2 fold change [2],log2 fold change [3],log2 fold change [4],log2 fold change (pinometostat),log2 fold change [5],log2 fold change [6]
TNFRSF8 (UniProt P28908),0.056,0.046,0.005,-0.143,0.016,0.219 (active),0.074,-0.01,0.003,-0.022
WDR47 (UniProt O94967),-0.089,0.055,0.028,-0.005,-0.03,0.028,-0.048,-0.017,0.024,0.015
VPS28 (UniProt Q9UK41),-0.052,0.058,-0.018,-0.051,-0.13,-0.189,0.027,0.059,0.075,0.04
TMEM179B (UniProt Q7Z7N9),0.04,-0.05,-0.061,-0.008,-0.24,-0.011,-0.021,-0.024,0.017,0.019
WDR43 (UniProt Q15061),0.023,0.019,0.012,-0.088,-0.003,0.199,-0.039,-0.035,0.009,0.222 (active)
TMTC3 (UniProt Q6ZXV5),0.007,-0.033,-0.007,0,0.022,-0.218,0.028,-0.019,-0.008,0.018
TNNC2 (UniProt P02585),0.042,0.012,0.004,-0.068,0,0.116,0.025,-0.067,-0.005,0.114
TRAPPC11 (UniProt Q7Z392),-0.007,0.001,-0.048,0.034,-0.063,-0.064,0.012,0.032,-0.048,0.028
VRK1 (UniProt Q99986),-0.041,0.032,0.338,-0.033,-0.32,-0.013,0.055,-0.008,-0.027,0.433 (active)
TMEM161B (UniProt Q8NDZ6),0.06,-0.039,0.008,-0.097,-0.227 (active),-0.052,0.015,-0.002,-0.031,0.022
TRAM1 (UniProt Q15629),-0.036,-0.051,-0.032,-0.014,-0.016,-0.889 (active),0.012,-0.011,0.016,0.119
TP53BP1 isoform 2 (UniProt Q12888),-0.059,-0.046,-0.002,0.056,-0.024,-0.089,0.019,0.021,0.003,-0.337 (active)
WNK1 isoform 7 (UniProt Q9H4A3),0.015,0.01,-0.213,-0.045,0.017,-0.005,0.476 (active),0.004,-0.011,0.027
UCHL5 (UniProt Q9Y5K5),-0.041,-0.051,-0.012,0.03,-0.028,-0.161,0.054,-0.004,-0.004,-0.018
WDR62 isoform 4 (UniProt O43379),0.085,-0.069,-0.579 (active),0.003,-0.003,-0.085,0.042,0.062,0.063,-0.176
UBAP1 isoform 4 (UniProt Q9NZ09),-0.058,0.07,-0.001,-0.024,-0.044,-0.087,0.107,0.018,0.184,-0.112
VPS13B (UniProt Q7Z7G8),0.05,-0.013,-0.016,-0.042,-0.06,-0.241 (active),0.121,0.007,0.03,0.015
UBE2E3 (UniProt Q969T4),0.106,-0.059,-0.027,0.069,-0.046,-0.08,-0.039,0.096,-0.019,0.066
XRCC6 (UniProt P12956),-0.046,-0.057,-0.12,-0.004,-0.124,-0.195,0.074,-0.01,-0.001,-0.008
TRAPPC13 isoform 5 (UniProt A5PLN9),-0.06,-0.047,-0.121,-0.048,-0.093,-0.014,0.026,0.033,-0.06,-0.047
VPS18 (UniProt Q9P253),-0.02,-0.029,-0.029,-0.037,-0.024,-0.319,0.053,0.055,-0.019,0.059
TXNL1 (UniProt O43396),-0.035,-0.014,-0.001,-0.003,-0.03,-0.052,0.278 (active),-0.029,-0.027,0.038
TTI1 (UniProt O43156),-0.012,0.009,-0.065,0.1,-0.113,-0.059,0.016,0.13,-0.011,0.074
WBP4 (UniProt O75554),0.082,-0.001,0.033,-0.057,-0.001,0.098,0.041,-0.06,-0.003,0.02
WASHC3 (UniProt Q9Y3C0),0.096,0.015,0.023,-0.033,0.024,-0.166,-0.041,-0.074,0.059,0.032
TNFRSF10A (UniProt O00220),0.002,0.034,-0.064,-0.072,-0.073,0.043,0.078,-0.002,-0.003,0.021
U2AF2 (UniProt P26368),-0.069,0.029,-0.313 (active),0.03,-0.011,-0.102,0.028,0.03,-0.04,0.192
TOM1 isoform 2 (UniProt O60784),0.101,0.013,0.028,0.071,-0.017,-0.302,0.033,0.023,-0.006,0.16
XPO6 (UniProt Q96QU8),-0.131,0.246,-0.038,0.083,0.434 (active),-0.189,-0.023,0.646 (active),-0.08,0.067
TMEM87B (UniProt Q96K49),0.139,-0.084,-0.046,-0.086,-0.204,-0.39 (active),-0.007,0.065,0.057,0.029
